From article PMC4336329 (PLoS ONE, 2015) come the findings set out here.

In all, about 310,000 compounds went through this assay and about 14,000 (4.5%) showed an effect of 50% or more. The effect is printed as a negative number. The list comes from a sample in which strong results are over-represented; it also holds similar structures and randomly drawn compounds.
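Also: peak tail current of the secondary pulse compared with the same well before compound.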

The target of this experiment is human ether-à-go-go-related gene (hERG) potassium channel (human, UniProt Q12809). Put plainly: primary screen, population patch clamp on CHO cells stably expressing hERG; higher = less effect of the substance.
Sequence of human ether-à-go-go-related gene (hERG) potassium channel (Q12809 whole entry, looked up): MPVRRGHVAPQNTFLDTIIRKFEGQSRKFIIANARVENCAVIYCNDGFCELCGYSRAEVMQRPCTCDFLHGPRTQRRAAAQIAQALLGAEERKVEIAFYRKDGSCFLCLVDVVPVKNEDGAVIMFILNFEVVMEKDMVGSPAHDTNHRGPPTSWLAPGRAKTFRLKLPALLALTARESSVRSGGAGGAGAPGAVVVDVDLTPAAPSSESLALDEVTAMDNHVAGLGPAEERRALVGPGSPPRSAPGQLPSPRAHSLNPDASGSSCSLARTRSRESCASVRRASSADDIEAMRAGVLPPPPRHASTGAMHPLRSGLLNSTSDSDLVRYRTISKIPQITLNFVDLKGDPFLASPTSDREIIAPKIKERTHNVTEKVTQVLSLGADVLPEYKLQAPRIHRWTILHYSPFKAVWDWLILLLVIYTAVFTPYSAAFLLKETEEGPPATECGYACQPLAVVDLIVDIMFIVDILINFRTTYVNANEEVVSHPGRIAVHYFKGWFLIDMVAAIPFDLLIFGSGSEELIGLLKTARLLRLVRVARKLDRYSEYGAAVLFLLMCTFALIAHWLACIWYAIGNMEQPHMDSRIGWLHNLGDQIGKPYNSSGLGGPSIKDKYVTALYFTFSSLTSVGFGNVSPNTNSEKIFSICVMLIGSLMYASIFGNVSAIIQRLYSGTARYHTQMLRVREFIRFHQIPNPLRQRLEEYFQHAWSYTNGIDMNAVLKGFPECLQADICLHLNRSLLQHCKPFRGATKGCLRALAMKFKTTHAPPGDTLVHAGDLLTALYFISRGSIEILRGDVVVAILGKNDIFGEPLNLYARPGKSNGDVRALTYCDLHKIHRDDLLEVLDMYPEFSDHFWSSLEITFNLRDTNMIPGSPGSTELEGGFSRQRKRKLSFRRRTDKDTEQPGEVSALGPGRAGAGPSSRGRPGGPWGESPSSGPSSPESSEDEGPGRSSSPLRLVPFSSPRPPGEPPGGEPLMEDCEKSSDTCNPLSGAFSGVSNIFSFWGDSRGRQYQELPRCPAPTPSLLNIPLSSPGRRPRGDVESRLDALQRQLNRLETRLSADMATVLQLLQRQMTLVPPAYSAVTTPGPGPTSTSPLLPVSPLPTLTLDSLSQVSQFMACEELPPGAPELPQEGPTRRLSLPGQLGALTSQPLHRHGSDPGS
Turning to `O=C(CN1CCN(c2cccc(Cl)c2)CC1)NCc1ccccc1`, the “hERG current change (%, negative = inhibition) at 10uM” value is -15.5%.

In the case of `O=C(c1ccc(=O)oc1)N1CCC(C(O)(c2ccccc2)c2ccccc2)CC1`, the “hERG current change (%, negative = inhibition) at 10uM” value was -29.2%.

As to `COc1ccccc1NC(=O)CSc1nnc(Cn2nnc(-c3ccccc3)n2)n1-c1ccccc1`, the “hERG current change (%, negative = inhibition) at 10uM” value is -5.02%.

Take `Cc1ccc(-n2ncc3c(=O)[nH]c(SCC(=O)N4CCN(c5ccccc5)CC4)nc32)cc1`: the “hERG current change (%, negative = inhibition) at 10uM” value is recorded as 3.28%.

`Nc1c(-c2cccc(Cl)c2)cnn1-c1cccc([N+](=O)[O-])c1`: the “hERG current change (%, negative = inhibition) at 10uM” value is on record as -41.4%.

In the case of `Cc1ccc(-n2cnnn2)cc1Cl`, the “hERG current change (%, negative = inhibition) at 10uM” value is given as -18.8%.

For the molecule `CCOP(=O)(OCC)C(Nc1cccc([N+](=O)[O-])c1)c1ccccc1` (stereo not drawn), the “hERG current change (%, negative = inhibition) at 10uM” value is on record as -18.4%.

Turning to `CC(C)(C)C(=O)OCc1nc(-c2ccc(Cl)cc2)cs1`, the “hERG current change (%, negative = inhibition) at 10uM” value amounted to 7.41%.

For `COc1ccc2c(c1)C1C=CCC1C(c1cc3c(cc1Br)OCO3)N2` (stereo not drawn), the “hERG current change (%, negative = inhibition) at 10uM” value is reported as 1.4%.

For the molecule `O=C(NNC(=O)c1cccnc1)NC12CC3CC(CC(C3)C1)C2`, the “hERG current change (%, negative = inhibition) at 10uM” value came out at -2.41%.

`COc1ccc2[nH]c3c(=O)n(/N=C/c4ccc(OC)c(CN5CCCC5)c4)c(C)nc3c2c1`: the “hERG current change (%, negative = inhibition) at 10uM” value is listed as -45.3%.

Regarding `COc1ccc(C(=O)Nc2ccc3nc(N4CCCCC4)cc(C)c3c2)cc1OC`, the “hERG current change (%, negative = inhibition) at 10uM” value is given as -56.8%.

In the case of `CCOC(=O)N1CCN(c2ncc(C(F)(F)F)cc2Cl)CC1`, the “hERG current change (%, negative = inhibition) at 10uM” value is 21.4%.

`CCc1nccn1CCC(=O)NC1CC(C)(C)Cc2c1cnn2-c1ccc(C)cc1` (stereo not drawn): the “hERG current change (%, negative = inhibition) at 10uM” value is given as -22.1%.

Take `Cc1ccc(NC(=O)NCCN2CCCCC2)cc1C`: the “hERG current change (%, negative = inhibition) at 10uM” value is on record as -15.8%.

`S=C(NCc1ccccc1)NCc1cccc(CNC(=S)NCc2ccccc2)c1`: the “hERG current change (%, negative = inhibition) at 10uM” value is on record as 21.7%.

`Cn1c(SCC(=O)N/N=C/C=C\c2ccco2)nc2ccccc21`: the “hERG current change (%, negative = inhibition) at 10uM” value is reported as -50.6%.

On to `CCn1c(Sc2ccc([N+](=O)[O-])cn2)nnc1-c1ccco1`, for which the “hERG current change (%, negative = inhibition) at 10uM” value is -66.5%.

Take `CCC(C)NCCOCCOc1cc(C)c(Cl)c(C)c1.O=C(O)C(=O)O` (stereo not drawn): the “hERG current change (%, negative = inhibition) at 10uM” value is -59.2%.

Turning to `Cc1ccc(S(=O)(=O)/C(C#N)=C/c2c(N3CCOCC3)nc3c(C)cccn3c2=O)cc1`, the “hERG current change (%, negative = inhibition) at 10uM” value is -56%.

As to `CC(=O)c1sc2nsc(SCCN3CCCC3)c2c1N`, the “hERG current change (%, negative = inhibition) at 10uM” value is reported as -0.32%.

Regarding `CCn1c(C(C)NC(=O)c2cccc(C)c2)nc2ccccc21` (stereo not drawn), the “hERG current change (%, negative = inhibition) at 10uM” value came to -19.6%.

`COc1ccc(/C=C/C(=O)Nc2nc(N)n(-c3ccccc3)n2)cc1`: the “hERG current change (%, negative = inhibition) at 10uM” value is given as -53%.

For the molecule `Cc1cnc(NC(=O)c2ccco2)s1`, the “hERG current change (%, negative = inhibition) at 10uM” value is listed as 13.9%.
